Inconclusive results are not listed. Active and inactive are the calls of the source. The calls were made as follows: active = hit-call score of the fitted dose curve at least 0.9, where 1 is the maximum; inconclusive = response in the unintended direction; inactive = score below 0.9.
assay: Tanguay_ZF_120hpf_CFIN_legacy: (Legacy) Oregon State University Tanguay Lab 120 Hour Post-fertilization zebrafish Assay for Caudal Fin Malformation (AID 2283649)
Protocol: Tanguay_ZF_120hpf_legacy is a whole embryo, multiplexed endpoint assay using zebrafish larvae exposed for 120 hours post fertilization on a 96-well plate.Tanguay_ZF_120hpf_CFIN_legacy is one of one assay component(s) measured or calculated from the Tanguay_ZF_120hpf_legacy assay. It is designed to make measurements of zebrafish development as detected with brightfield microscopy of developing zebrafish embryos.Data from the assay component Tanguay_ZF_120hpf_CFIN_legacy was analyzed into 1 assay endpoints. This assay endpoint, Tanguay_ZF_120hpf_CFIN_legacy, was analyzed in the positive analysis fitting direction relative to DMSO as the negative control and baseline of activity. Using a type of morphology reporter, gain-of-signal activity can be used to understand changes in developmentals as they relate to the whole embryo. To generalize the intended target to other relatable targets, this assay endpoint is annotated to the zebrafish development intended target family, where the subfamily is caudal fin morphogenesis.
Zebrafish husbandry: Tropical 5D wild-type adult zebrafish were housed in at an approximate density of 1000 per 100 gallon tank at the Sinnhuber Aquatic Research Laboratory, Oregon State University, Corvallis, OR. Each tank was kept at standard laboratory conditions of 28C on a 14-h light/10-h dark photoperiod in fish water consisting of reverse osmosis water supplemented with a commercially available salt (Instant Ocean). Spawning funnels were placed into the tanks the night prior, and embryos were collected and staged. To increase bioavailability, the chorion was enzymatically removed using pronase (63.6mg/ml, >/= 3.5U/mg, Sigma-Aldrich: P5147) at 4 hours post fertilization (hpf) using a custom automated dechorionator.Chemical exposures: Six hpf dechorionated embryos were placed 1 embryo per well in a 96-well plate prefilled with 90 ul of EM using automated embryo placement systems (AEPS). Ten microliters of each row of dilution plate 2 was added to 2 exposure plates. The final DMSO concentration used was 0.64% (vol/vol). Thirty-two embryos were also exposed to 5uM trimethyltin chloride (positive control). Plates were sealed to prevent evaporation and foil covered to reduce light exposure and kept in a 28C incubator. Embryos were statically exposed until 120 hpf. At 24 hpf, embryos were assessed for photomotor response using a custom photomotor response analysis tool (PRAT) and for developmental toxicity endpoints (MO24: mortality at 24 hpf, DP: developmental progression, SM: spontaneous movement, and NC: notochord distortion). At 120 hpf, locomotor activity was measured using Viewpoint Zebralab and assessed for 18 endpoints. Zebrafish acquisition and analysis program (ZAAP), a custom program designed to inventory, acquire, and manage zebrafish data, was used to collect developmental endpoints as either present or absent (i.e., binary responses were recorded). If mortality occurred for an embryo (at either 24 or 120 hpf), the non-mortality endpoints were not measured.

SMILES	outcome	AC50
Cc1c(COC(=O)[C@@H]2[C@H](/C=C(\Cl)C(F)(F)F)C2(C)C)cccc1-c1ccccc1	inactive	–
CC(C)(C)C(=O)C(Oc1ccc(Cl)cc1)n1cncn1 (stereo not given)	inactive	–
CC1(C)C(C(=O)OC(C#N)c2cccc(Oc3ccccc3)c2)C1(C)C (stereo not given)	inactive	–
CCOc1nc(C(Cl)(Cl)Cl)ns1	inactive	–
Cc1nc(N(C)C)nc(OC(=O)N(C)C)c1C	inactive	–
CCN(CC)C(=O)C(C)Oc1cccc2ccccc12 (stereo not given)	inactive	–
OC(c1ccc(Cl)cc1)(c1ccc(Cl)cc1)C(Cl)(Cl)Cl	inactive	–
CC(C)C1(C)N=C(c2ncccc2C(=O)O)NC1=O (stereo not given)	inactive	–
COP(=O)(OC)O/C(C)=C/C(=O)N(C)C	inactive	–
COC(=O)NS(=O)(=O)c1ccc(N)cc1	inactive	–
COP(=S)(OC)SCn1nnc2ccccc2c1=O	inactive	–
CN/C(=N\[N+](=O)[O-])NCc1cnc(Cl)s1	inactive	–
CS(=O)(=O)c1cc(C(F)(F)F)ccc1C(=O)c1cnoc1C1CC1	inactive	–
O=C1C2CC=CCC2C(=O)N1SC(Cl)(Cl)Cl (stereo not given)	inactive	–
CC(C)NC(=O)N1CC(=O)N(c2cc(Cl)cc(Cl)c2)C1=O	inactive	–
CC(C)Nc1nc(Cl)nc(NC(C)C)n1	inactive	–
Nc1c(Cl)c(Cl)nc(C(=O)O)c1Cl	inactive	–
O=C(O)c1c(Cl)ccc2cc(Cl)cnc12	inactive	–
CC1(C)CON(Cc2ccccc2Cl)C1=O	inactive	–
CN=C=S	inactive	–

SMILES	outcome	AC50
C=CCOC(=O)C(C)(C)OC(=O)c1cc(-n2c(=O)cc(C(F)(F)F)n(C)c2=O)ccc1Cl	inactive	–
COCc1cnc(C2=NC(C)(C(C)C)C(=O)N2)c(C(=O)O)c1 (stereo not given)	inactive	–
CCCC(=NOCC)C1=C(O)CC(CC(C)SCC)CC1=O (stereo not given)	inactive	–
COc1cc(OC)nc(NC(=O)NS(=O)(=O)c2ncccc2OCC(F)(F)F)n1	inactive	–
CCOP(=S)(OCC)Oc1nc(Cl)n(C(C)C)n1	inactive	–
CCNP(=S)(OC)O/C(C)=C/C(=O)OC(C)C (stereo not given)	inactive	–
Cc1ccc(N=CN(C)C=Nc2ccc(C)cc2C)c(C)c1	inactive	–
COCC(C)N(C(=O)CCl)c1c(C)csc1C (stereo not given)	–	36.2 µM (active)
CCOC(=O)C(C)OC(=O)c1cc(Oc2ccc(C(F)(F)F)cc2Cl)ccc1[N+](=O)[O-] (stereo not given)	inactive	–
CCOc1cc(C(C)(C)C)ccc1C1COC(c2c(F)cccc2F)=N1 (stereo not given)	inactive	–
CO/N=C(/C1=NOCCO1)c1ccccc1Oc1ncnc(Oc2ccccc2Cl)c1F	–	6.85 µM (active)
Nc1c(Cl)c(F)nc(OCC(=O)O)c1Cl	inactive	–
CNC(=O)Oc1cccc2ccccc12	inactive	–
N#Cc1c[nH]cc1-c1cccc2c1OC(F)(F)O2	inactive	–
CSC(=O)c1c(C(F)F)nc(C(F)(F)F)c(C(=O)SC)c1CC(C)C	inactive	–
CCCCC(C#N)(Cn1cncn1)c1ccc(Cl)cc1 (stereo not given)	inactive	–
COc1cc(Cl)c(OC)cc1Cl	inactive	–
O=c1n(Cl)c(=O)n(Cl)c(=O)n1Cl	inactive	–
COCC(=O)N(c1c(C)cccc1C)C(C)C(=O)OC (stereo not given)	inactive	–
CC(C)N1C(=O)N(c2ccccc2)CSC1=NC(C)(C)C	inactive	–
